Reference: PubChem BioAssay (NCATS)
“And” between values parts separate entries of the source, which are not always exact repeats. Identical values can stand only once. Results filed as inconclusive are left out. The source made the active and inactive calls. Calls come from the whole dose curve; as a rule, active = well fitted inhibition curve with a large enough effect; inconclusive = small, poorly fitted or top-dose-only effect; inactive = no such curve, though single readings can be large or run the other way.

Assay: Primary qHTS for inhibitors of nuclear receptor binding SET domain protein 2 (NSD2) in an RCH-ACV wild type WT cells (2C) (AID 1645877); note: nearly all actives have a fitted effect of over 70% in size
Conditions: RCH-ACV (leukaemia line) NSD2 WT (2C) viability, CellTiter-Glo, 72 h; series mostly up to 44.9 µM
From the text: Assay Provider: Jonathan D. Licht, MD
University of Florida College of Medicine, Gainesville, FL
Mutations in epigenetic regulators are common in relapsed pediatric acute lymphoblastic leukemia (ALL). Here, we uncovered the mechanism underlying the relapse of ALL driven by an activating mutation of the NSD2 histone methyltransferase (p.E1099K). […] Correction of this mutation restored glucocorticoid sensitivity. The transcriptional response to glucocorticoids was blocked in NSD2 mutant cells due to depressed glucocorticoid receptor (GR) levels and the failure of glucocorticoids to autoactivate GR expression. […] Pre-treatment of NSD2 p.E1099K cell lines and PDX samples with PRC2 inhibitors reversed glucocorticoid resistance in vitro and in vivo.
High-throughput drug screening of isogenic RCH-ACV cell lines was performed at the National Center for Advancing Translational Science (NCATS), National Institutes of Health as previously described (1). Briefly, isogenic RCH-ACV NSD2 p.E1099K mutant (9B) and WT cells (2C) were plated at 500 cells/well in a 1536-well plate with a 72-hour incubation with compounds prior to addition of CellTiter-Glo to assess cell viability. NCATS libraries screened include: NPC, MIPE 5.0, Kinase and NPACT. To determine compound activity in the qHTS assay, the concentration-response data for each sample was plotted and modeled by a four-parameter logistic fit yielding IC50 and efficacy (maximal response) values. The area under the curve (AUC) of the dose-response curve ensures both efficacy (magnitude of cell killing) and potency (concentration that elicits cell killing) are accounted for in the analysis of activity.
1. Tobie D Lee, Olivia W Lee, Kyle R Brimacombe, Lu Chen, Rajarshi Guha, Sabrina Lusvarghi, Bethilehem G Tebase, Carleen Klumpp-Thomas, Robert W Robey, Suresh V Ambudkar, Min Shen, Michael M Gottesman, Matthew D Hall. A High-Throughput Screen of a Library of Therapeutics Identifies Cytotoxic Substrates of P-glycoprotein. Mol Pharmacol. 2019, Nov;96(5):629-640.
In the case of Cc1cc(OCCCS(C)(=O)=O)cc(C)c1-c1cccc(COc2ccc3c(c2)OCC3CC(=O)O)c1 (stereo not given), the Potency is reported as “inactive”. For C=C[C@@]12COC(=O)C(=C)[C@@H]1[C@@H](O)[C@H](C(=C)C(=O)OC)[C@@H](O)C2, the Potency was “inactive”. With FC(F)(F)c1ccccc1-c1cc(C(F)(F)F)c2nc(C3=NOC4(CCCCC4)C3)[nH]c2c1 the Potency was 14.5 µM (active). In the case of CN1CCN(c2ccc(OC(F)(F)F)c(Nc3ncc4c(n3)-c3c(c(C(N)=O)nn3CCO)CC4)c2)CC1, the Potency is reported as 72.8 nM (active) and 132 nM (active). In the case of CC(O)(C(=O)C1CC1(CO)COC1OC(CO)C(O)C(O)C1O)C1C(O)CC2C3CC=C4CC(O)CC(O)C4(C)C3C(O)CC21C (stereo not given), the Potency is reported as 0.383 µM (active). In the case of N[C@@H]1c2cccnc2[C@H](OC(=O)N2CCC(n3c(=O)[nH]c4ncccc43)CC2)CC[C@H]1c1cccc(F)c1F, the Potency is reported as “inactive”. In the case of O=C1Nc2nc(-c3c(O)cccc3OCC3CC3)cc([C@@H]3CCCNC3)c2CO1, the Potency is reported as 5.15 µM (active). With Cc1cc(C)cc(-c2cnc3cc(Cl)c(-c4cccc(O)c4)cc3c2OCCCN)c1 the Potency was 16.3 µM (active). For CN1C(=O)c2sccc2N(C)c2nc(Nc3ccc(S(N)(=O)=O)cc3)ncc21, the Potency was 0.59 µM (active). For COc1ccc(C2=NC(c3ccc(Cl)cc3)C(c3ccc(Cl)cc3)N2C(=O)N2CCNC(=O)C2)c(OC(C)C)c1 (stereo not given), the Potency was 2.58 µM (active). With CCOc1ccc(-n2c([C@@H](C)N(Cc3cccnc3)C(=O)Cc3ccc(OC(F)(F)F)cc3)nc3ncccc3c2=O)cc1 the Potency was 18.3 µM (active). In the case of Cc1cn(CCN2CCN(c3ccccc3-c3cc(C#N)cc(C(=O)NCCCN4CCCC4)c3)CC2)c2ccccc12, the Potency is reported as 5.78 µM (active) and 6.61 µM (active). For CCc1cccc(CC)c1-n1c(C=C(C)C)c(C(=O)N2CCNCC2)cc(-c2nc(-c3ccc(C(F)(F)F)cc3)cs2)c1=O, the Potency was 10 µM (active). For COc1ccc(C2Oc3c(OC)cc(CCCO)cc3C2COC2OC(CO)C(O)C(O)C2O)cc1OC (stereo not given), the Potency was “inactive”. For CC(C)CCNc1ncccc1C(=O)N1CCN(Cc2ccccc2)CC1, the Potency was “inactive”. For C=C1CC2OC(=O)C(COC)C2C(OC(=O)/C(C)=C\C)CC2(C)OC1=CC2=O (stereo not given), the Potency was 2.26 µM (active). With COC(=O)C[C@H]1[C@]2(C)C3=C(C)[C@H](c4ccoc4)C[C@H]3O[C@@H]2[C@H](O)C2[C@](C)(C(=O)OC)C=CC(=O)[C@@]21C (stereo not given in full) the Potency was “inactive”. With C=C(C)C(=O)O[C@H]1C[C@@](C)(O)C2(O)CCC(C)(/C=C3/OC(=O)C(COC)=C31)O2 (stereo not given in full) the Potency was 0.713 µM (active). For C[C@]12CC[C@@H]3c4ccc(O)c(O)c4CC[C@H]3[C@@H]1CCC2=O, the Potency was 11.5 µM (active). For CC1=CC2/C=C(\C)CCC(O)C(=O)C(O)CC(=O)C23C(=O)NC(CC(C)C)C3C1C (stereo not given), the Potency was 6.32 µM (active). For Nc1nc2c(c(N3CC[C@@H](N)C3)n1)CCCc1ccccc1-2, the Potency was 18.3 µM (active). For Cc1ccc(C(=O)Nc2ccc(CN3CCN(C)CC3)c(C(F)(F)F)c2)cc1C#Cc1cnc2[nH]ncc2c1, the Potency was 14.5 nM (active) and 41.7 nM (active). With Nc1nc2c(ncn2C2OC3COP(=O)(O)OC3C2O)c(=O)[nH]1 (stereo not given) the Potency was “inactive”. With CN1CCN(S(=O)(=O)c2ccc(-c3cnc(N)c(C(=O)Nc4cccnc4)n3)cc2)CC1 the Potency was 0.317 µM (active). In the case of C=C1C(=O)OC2CC(C)=C(C(C)CCCOC(C)=O)C(OC(=O)CC(C)CC)C12 (stereo not given), the Potency is reported as 7.09 µM (active). In the case of C[C@@H]1C[C@H]2O[C@@]3(O[C@@H]2C(C)(C)O)C(O)[C@@]2(C)C4CCC5C(C)(C)[C@@H](O[C@H]6OC[C@H](O)[C@@H](O)[C@@H]6O)CC[C@@]56C[C@@]46CC[C@]2(C)C13 (stereo not given in full), the Potency is reported as “inactive”. In the case of COc1cc2c(Nc3cc(F)c(Cl)c(Cl)c3)ncnc2cc1OCC1CCCN(C)CCC1, the Potency is reported as 5.15 µM (active). With COc1cc(N2CCC(N)CC2)ccc1Nc1ncc(Cl)c(-c2c[nH]c3ccccc23)n1 the Potency was 1.63 µM (active) and 2.35 µM (active). In the case of CN1CCC(NC(=O)c2cc(-c3c(O)cc(O)cc3Oc3ccc([N+](=O)[O-])cc3)on2)CC1, the Potency is reported as 0.23 µM (active). With Cc1nc(C(=O)N2CCC[C@H]2Cc2nnc(-c3ccccc3)o2)c(-c2ccccc2F)s1 the Potency was “inactive”. In the case of CC(C)(CO)c1cc2cc(NC(=O)C3(c4ccc5c(c4)OC(F)(F)O5)CC3)c(F)cc2n1CC(O)CO (stereo not given), the Potency is reported as “inactive”. For COc1ccc(-n2c(SCCCN3C(=O)c4cccc5cccc(c45)C3=O)nnc2-c2ccncc2)cc1, the Potency was “inactive”. In the case of CC(C)CCNC(=O)c1ccc2c(c1)nc(Nc1n[nH]c3ccc(-c4ccccc4OC(F)(F)F)cc13)n2C1CCC(O)CC1 (stereo not given), the Potency is reported as 14.5 µM (active). In the case of CC(=O)NCc1cccc(OC[C@@H](O)CNCCc2ccc(NS(=O)(=O)c3ccccc3)cc2)c1, the Potency is reported as “inactive”. For C=CC(=O)Nc1ccc(CN2C(=O)N(c3cc(OC)cc(OC)c3)Cc3cnc(Nc4ccc(N5CCN(C)CC5)cc4)nc32)cc1, the Potency was 0.817 µM (active). For CN(C)CCCn1cc(C2=C(c3c[nH]c4ccccc34)C(=O)NC2=O)c2ccccc21, the Potency was 3.25 µM (active). With COc1ccnc(CS(=O)c2nc3cc(OC(F)F)ccc3[nH]2)c1OC (stereo not given) the Potency was “inactive”. For C[C@H]1CC[C@@]2(OC1)O[C@H]1CC3C4CC[C@H]5C[C@@H](O)CC[C@]5(C)C4=CC(=O)[C@]3(C)[C@H]1[C@@H]2C (stereo not given in full), the Potency was “inactive”. For COC(=O)c1ccc2c(c1)nc(NC(=O)c1ccccc1)n2CCCc1ccccc1, the Potency was “inactive”. With Fc1ccc(-n2cc(CCCCN3CCC4(CC3)OCc3ccccc34)c3ccccc32)cc1 the Potency was 6.49 µM (active).
